Among the data in PubChem BioAssay (Tox21) are Potency values, retold here.

Assay [1] is described as follows: qHTS assay to identify aromatase inhibitors - cell viability counter screen (AID 743084).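 Further: cells stimulated with testosterone during compound exposure; nearly all actives have a fitted effect of over 55% in size.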 Further: potency means the concentration at half of the fitted maximal effect.
For assay [2], the target named is Aryl hydrocarbon receptor (Homo sapiens) (UniProt P35869). Briefly: qHTS assay to identify small molecule that activate the aryl hydrocarbon receptor (AhR) signaling pathway (AID 743085).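 Further: HG2L7.5c1 human HepG2 liver cells with stably integrated DRE-driven firefly reporter; series mostly up to about 70 µM; nearly all actives have a fitted effect of over 15% in size.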 A digest of the protocol: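 Steps: seed HepG2-AhR-luc cells; allow 5 h at 37C; pin-transfer test compound or vehicle; incubate 24 h at 37C; add viability dye (30 min, 37C) and read fluorescence; add luciferase substrate (30 min, RT) and read luminescence.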
Aryl hydrocarbon receptor (Homo sapiens), sequence (P35869 whole entry, looked up): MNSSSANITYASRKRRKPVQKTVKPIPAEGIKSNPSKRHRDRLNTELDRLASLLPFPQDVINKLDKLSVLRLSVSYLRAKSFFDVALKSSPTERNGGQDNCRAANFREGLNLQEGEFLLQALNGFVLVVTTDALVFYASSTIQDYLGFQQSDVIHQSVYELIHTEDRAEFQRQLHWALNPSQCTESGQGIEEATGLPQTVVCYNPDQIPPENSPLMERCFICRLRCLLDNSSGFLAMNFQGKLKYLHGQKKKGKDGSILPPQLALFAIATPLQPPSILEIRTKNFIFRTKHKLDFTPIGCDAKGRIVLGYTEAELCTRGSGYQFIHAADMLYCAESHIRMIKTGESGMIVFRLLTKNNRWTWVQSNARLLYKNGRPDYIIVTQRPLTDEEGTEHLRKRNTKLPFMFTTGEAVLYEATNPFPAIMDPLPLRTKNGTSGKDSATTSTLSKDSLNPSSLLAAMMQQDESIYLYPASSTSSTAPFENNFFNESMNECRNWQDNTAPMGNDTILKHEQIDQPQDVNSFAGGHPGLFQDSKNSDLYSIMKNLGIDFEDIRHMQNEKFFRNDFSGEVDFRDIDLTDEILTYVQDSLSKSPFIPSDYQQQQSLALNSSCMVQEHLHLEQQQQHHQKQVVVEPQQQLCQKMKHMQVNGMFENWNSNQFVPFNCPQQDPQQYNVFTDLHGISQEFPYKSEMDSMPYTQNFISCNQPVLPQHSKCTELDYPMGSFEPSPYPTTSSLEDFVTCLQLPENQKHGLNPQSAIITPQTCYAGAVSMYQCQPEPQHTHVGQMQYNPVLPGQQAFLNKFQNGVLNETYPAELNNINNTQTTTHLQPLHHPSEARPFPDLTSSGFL

The nature of assay [3]: qHTS assay to identify small molecule that activate the aryl hydrocarbon receptor (AhR) signaling pathway - cell viability counter screen (AID 743086). Further: nearly all actives have a fitted effect of over 45% in size. Further: potency means the concentration at half of the fitted maximal effect. A digest of the protocol:
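HepG2-AhR-luc (HG2L7.5c1) cells, 4000/well, treated 24 h at 37 C with compound; viability measured as CellTiter-Fluor fluorescence after 30 min in the same wells as the luciferase read.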

Assay [4] in a line: qHTS assay to identify small molecule antagonists of the peroxisome proliferator-activated receptor gamma (PPARg) signaling pathway - cell viability counter screen (AID 743194). Further: nearly all actives have a fitted effect of over 55% in size. Further: potency means the concentration at half of the fitted maximal effect. A digest of the protocol:
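Cytotoxicity counter screen in PPARg-bla HEK293H cells, same wells as reporter assay. Compounds plus 50 nM rosiglitazone (final) for 17 h at 37 C, then viability read by CellTiter-Glo luminescence.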

Assay [5] is described as follows: qHTS assay for small molecule agonists of the antioxidant response element (ARE) signaling pathway (AID 743202; active means well fitted activation curve with a large enough effect in the signal ratio in the repeat runs, not every such curve was filed as active; the % refers to the signal ratio; further: potency means the concentration at half of the fitted maximal effect). Put shortly: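 HepG2 ARE-bla cells; 16 h treatment at 37 C; FRET-based beta-lactamase fluorescence read after 2 h substrate incubation at room temperature.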
A short description of assay [6]: qHTS assay for small molecule agonists of the antioxidant response element (ARE) signaling pathway - cell viability counter screen (AID 743203; calls by dose curve; further: nearly all actives have a fitted effect of over 55% in size; further: potency means the concentration at half of the fitted maximal effect). Put shortly: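 Viability counter screen: CellTiter-Glo luminescence, read after 30 min at room temperature, in ARE-bla HepG2 wells. Compound exposure lasted 16 h at 37C/5% CO2, following a 5 h pre-incubation of the cells after plating.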

Assay [7] is described as follows: qHTS assay for small molecule activators of the heat shock response signaling pathway - cell viability counter screen (AID 743209). Further: nearly all actives have a fitted effect of over 50% in size. Further: potency means the concentration at half of the fitted maximal effect. Put shortly:
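Cytotoxicity counter screen run in the same wells as the heat-shock bla reporter assay: HeLa HSE-bla cells, 5 h compound exposure at 37 C, viability read by CellTiter-Glo luminescence.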

Assay [8] has as its target Peroxisome proliferator-activated receptor delta (Homo sapiens) (UniProt Q03181). Briefly: qHTS assay to identify small molecule agonists of the peroxisome proliferator-activated receptor delta (PPARd) signaling pathway (AID 743212; calls by dose curve). A digest of the protocol:
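Tox21 library screened in GeneBLAzer PPARd UAS-bla HEK293H cells. After compound treatment at 37 C, a FRET-based beta-lactamase substrate was applied for 2 h and fluorescence recorded.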

Assay [9] can be described thus: qHTS assay to identify small molecule antagonists of the peroxisome proliferator-activated receptor delta (PPARd) signaling pathway - cell viability counter screen (AID 743213). Further: nearly all actives have a fitted effect of over 50% in size. A digest of the protocol: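 Agonist-stimulated (L165041, 300 nM final) HEK293H PPARd UAS-bla cells are exposed to compounds for 17 h at 37 C, and ATP-based luminescence (CellTiter-Glo) from the same wells reports cytotoxicity.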

Assay [10] in a line: qHTS assay to identify small molecule agonists of the farnesoid-X-receptor (FXR) signaling pathway - cell viability counter screen (AID 743218). Further: nearly all actives have a fitted effect of over 45% in size. Further: potency means the concentration at half of the fitted maximal effect. Put shortly: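 Viability counter screen in the same wells: CellTiter-Glo luminescence, 30 min room-temperature incubation, measured after the beta-lactamase read. Cells were GeneBLAzer FXR-UAS-bla HEK 293T, compound-treated 16 h at 37C.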

Assay [11] in a line: qHTS assay to identify small molecule antagonists of the farnesoid-X-receptor (FXR) signaling pathway - cell viability counter screen (AID 743221; active means well fitted cell-killing curve with a large enough effect in the repeat runs, not every such curve was filed as active; further: nearly all actives have a fitted effect of over 50% in size; further: potency means the concentration at half of the fitted maximal effect). A digest of the protocol: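 Quantitative HTS of the Tox21 10K library run in parallel with the beta-lactamase reporter read. HEK 293T cells carrying a UAS-driven bla reporter got compound and 50 uM CDCA (final) for 16 h; ATP-based luminescence followed.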

Assay [12] concerns the target Vitamin D3 receptor (Homo sapiens) (UniProt P11473). Briefly: qHTS assay to identify small molecule agonists of the vitamin D receptor (VDR) signaling pathway (AID 743222; calls by dose curve). A digest of the protocol: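 Agonist mode, beta-lactamase reporter: fluorescence from LiveBLAzer B/G FRET substrate (2 h, room temperature) read after 16 h compound treatment at 37 C of VDR-bla cells, which were pre-incubated 4 h after seeding.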

For assay [13] the target is unchanged. Briefly: qHTS assay to identify small molecule antagonists of the vitamin D receptor (VDR) signaling pathway (AID 743223; active means well fitted inhibition curve with a large enough effect in the signal ratio in the repeat runs, not every such curve was filed as active; the % refers to the signal ratio). Put shortly: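 Fluorescence from LiveBLAzer B/G FRET substrate, read after 2 h at room temperature, reflects beta-lactamase reporter activity in VDR-bla cells treated 16 h at 37C with compounds and agonist 1alpha,25-dihydroxyvitamin D3 (3 nM final).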

Assay [14] in a line: qHTS assay for small molecule activators of the heat shock response signaling pathway (AID 743210; active means well fitted activation curve with a large enough effect in the signal ratio in the repeat runs, with a control signal flat, not every such curve was filed as active; the % refers to the signal ratio;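 further: HeLa cells with beta-lactamase reporter driven by heat shock elements; series mostly up to about 63 µM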). A digest of the protocol:
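Following overnight attachment, HSE-bla HeLa cells received test compounds for 5 h at 37 C; beta-lactamase activity was then detected via FRET substrate fluorescence.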

A short description of assay [15]: qHTS assay to identify small molecule agonists of the peroxisome proliferator-activated receptor delta (PPARd) signaling pathway - cell viability counter screen (AID 743211). Further: nearly all actives have a fitted effect of over 55% in size. Further: potency means the concentration at half of the fitted maximal effect. Put shortly:
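Viability of GeneBLAzer PPARd UAS-bla HEK293H cells was assessed after 17 h compound incubation at 37C, using CellTiter-Glo reagent added after the reporter read and luminescence recorded 30 min later.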

In assay [16] the target is Peroxisome proliferator-activated receptor delta (Homo sapiens) (UniProt Q03181). Briefly: qHTS assay to identify small molecule antagonists of the peroxisome proliferator-activated receptor delta (PPARd) signaling pathway (AID 743215; active means well fitted inhibition curve with a large enough effect in the signal ratio in the repeat runs, not every such curve was filed as active; the % refers to the signal ratio; further: series mostly up to about 62 µM). Put shortly: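 Agonist L165041 (300 nM final) added with compound to PPARd-bla HEK293H UAS-bla reporter cells; 17 h incubation at 37 C. Read-out: LiveBLAzer FRET substrate, 2 h at room temperature, fluorescence intensity.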
Peroxisome proliferator-activated receptor delta (Homo sapiens), sequence (Q03181 whole entry, looked up): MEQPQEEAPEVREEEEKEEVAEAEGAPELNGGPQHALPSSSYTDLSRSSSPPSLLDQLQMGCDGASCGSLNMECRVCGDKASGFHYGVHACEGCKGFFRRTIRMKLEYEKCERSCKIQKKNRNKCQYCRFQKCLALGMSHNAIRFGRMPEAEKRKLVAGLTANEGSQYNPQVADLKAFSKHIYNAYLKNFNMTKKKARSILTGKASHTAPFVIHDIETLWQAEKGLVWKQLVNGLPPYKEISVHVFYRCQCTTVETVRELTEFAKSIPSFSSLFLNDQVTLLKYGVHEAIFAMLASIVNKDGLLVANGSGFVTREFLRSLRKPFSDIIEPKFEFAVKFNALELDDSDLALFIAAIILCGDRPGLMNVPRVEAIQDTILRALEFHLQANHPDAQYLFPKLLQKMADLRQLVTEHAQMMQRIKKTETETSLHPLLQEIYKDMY

The target of assay [17] is Bile acid receptor (Homo sapiens) (UniProt Q96RI1). Briefly: qHTS assay to identify small molecule agonists of the farnesoid-X-receptor (FXR) signaling pathway (AID 743220; active means well fitted activation curve with a large enough effect in the signal ratio in the repeat runs, not every such curve was filed as active; the % refers to the signal ratio). A digest of the protocol: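 FXR-UAS-bla HEK 293T cells carrying a UAS-driven beta-lactamase reporter were plated for 5 h at 37C/5% CO2, then exposed to DMSO-dissolved Tox21 10K compounds for 16 h at 37C. A LiveBLAzer B/G FRET substrate was loaded for 2 h at room temperature before fluorescence reading.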
Bile acid receptor (Homo sapiens), sequence (Q96RI1 whole entry, looked up): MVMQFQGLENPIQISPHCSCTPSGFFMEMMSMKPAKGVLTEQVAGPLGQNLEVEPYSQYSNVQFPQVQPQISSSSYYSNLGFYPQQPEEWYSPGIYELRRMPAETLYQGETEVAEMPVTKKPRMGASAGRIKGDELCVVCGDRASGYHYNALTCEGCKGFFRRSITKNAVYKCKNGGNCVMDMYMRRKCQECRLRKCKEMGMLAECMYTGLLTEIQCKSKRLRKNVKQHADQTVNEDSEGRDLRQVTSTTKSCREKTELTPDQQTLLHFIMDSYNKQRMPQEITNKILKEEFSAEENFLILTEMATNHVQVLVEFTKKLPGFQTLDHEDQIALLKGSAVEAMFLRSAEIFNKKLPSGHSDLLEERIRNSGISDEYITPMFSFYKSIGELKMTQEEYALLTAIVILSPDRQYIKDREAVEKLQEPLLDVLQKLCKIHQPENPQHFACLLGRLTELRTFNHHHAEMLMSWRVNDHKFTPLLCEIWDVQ

Assay [18] deals with Peroxisome proliferator-activated receptor gamma (Homo sapiens) (UniProt P37231). As to the kind of experiment: qHTS assay to identify small molecule antagonists of the peroxisome proliferator-activated receptor gamma (PPARg) signaling pathway (AID 743191; calls by dose curve; further: series mostly up to about 63 µM; nearly all actives have a fitted effect of over 30% in size). A digest of the protocol: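 GeneBLAzer PPARg UAS-bla HEK293H cells, 5 h post-plating, exposed to compounds 17 h at 37C. LiveBLAzer B/G FRET substrate added for 1 h at room temperature; beta-lactamase reporter read by fluorescence intensity.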
Peroxisome proliferator-activated receptor gamma (Homo sapiens), sequence (P37231 whole entry, looked up): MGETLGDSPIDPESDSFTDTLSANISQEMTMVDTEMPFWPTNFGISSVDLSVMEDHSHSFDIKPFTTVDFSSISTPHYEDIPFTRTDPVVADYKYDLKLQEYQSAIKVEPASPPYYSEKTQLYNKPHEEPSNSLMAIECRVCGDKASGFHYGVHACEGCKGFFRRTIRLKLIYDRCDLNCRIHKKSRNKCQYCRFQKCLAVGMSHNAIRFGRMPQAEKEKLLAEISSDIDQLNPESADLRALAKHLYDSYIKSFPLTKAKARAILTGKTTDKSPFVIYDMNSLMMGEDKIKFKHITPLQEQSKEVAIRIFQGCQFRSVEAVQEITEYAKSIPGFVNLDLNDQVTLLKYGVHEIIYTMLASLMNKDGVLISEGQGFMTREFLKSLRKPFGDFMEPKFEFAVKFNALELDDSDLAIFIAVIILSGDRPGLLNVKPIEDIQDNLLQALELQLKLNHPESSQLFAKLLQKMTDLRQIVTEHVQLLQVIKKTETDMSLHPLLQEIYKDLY

“And” between values parts separate entries of the source, which are not always exact repeats. Equal entries are not always repeated. Inconclusive results are not listed. Some compounds were tested as several samples or in several runs, with calls that do not always agree. The source made the active and inactive calls. Unless noted, the call rests on the fitted dose curve; in most records, active means well fitted curve in the direction sought with a large enough effect in the repeat runs; inconclusive means weak or mixed curves; inactive means no such curve, though single readings can be large; an effect the other way counts as inactive or inconclusive.

Vitamin D3 receptor (Homo sapiens), sequence (P11473 whole entry, looked up): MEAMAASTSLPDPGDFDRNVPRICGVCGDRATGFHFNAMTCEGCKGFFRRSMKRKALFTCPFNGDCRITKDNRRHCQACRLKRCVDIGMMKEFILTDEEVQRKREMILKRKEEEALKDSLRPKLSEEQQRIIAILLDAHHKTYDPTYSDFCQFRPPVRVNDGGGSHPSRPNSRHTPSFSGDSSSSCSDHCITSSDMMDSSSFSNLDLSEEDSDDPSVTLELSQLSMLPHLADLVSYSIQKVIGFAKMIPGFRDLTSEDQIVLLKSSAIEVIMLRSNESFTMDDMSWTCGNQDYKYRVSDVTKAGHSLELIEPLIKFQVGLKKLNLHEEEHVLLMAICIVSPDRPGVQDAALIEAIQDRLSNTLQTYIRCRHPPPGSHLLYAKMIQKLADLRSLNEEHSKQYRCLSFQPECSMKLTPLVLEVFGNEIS

Consider `C#C[C@]1(O)CC[C@H]2[C@@H]3[C@H](C)CC4=C(CCC(=O)C4)[C@H]3CC[C@@]21C`, for which the Potency entry in assay [1], in assay [2], in assay [3], in assay [4], in assay [6] and in assay [7] was “inactive” throughout. Also, the Potency entry in assay [8], in [9], in [10], in assay [11], in assay [12] and in assay [13] was “inactive” each time. For the same compound, in assay [5], the Potency was 23.7 µM (active).

As to `Cc1nc2n(c(=O)c1CCN1CCC(c3noc4cc(F)ccc34)CC1)CCCC2`, the Potency result in assay [1], in assay [2], in assay [3], in assay [4], in [6] and in [7] was “inactive” each time. Besides, the Potency result in [14], in assay [15], in assay [8], in [9], in [16] and in assay [10] was “inactive” throughout. In addition, the Potency entry in [11] and in assay [12] was “inactive” in each case.

`CC(N=C(NC#N)Nc1ccncc1)C(C)(C)C` (stereo not drawn): the Potency entry in [1], in assay [2], in assay [3], in assay [4], in assay [6] and in [7] was “inactive” throughout. For the same compound, the Potency entry in [15], in assay [9], in [17] and in [11] was “inactive” in each case.

`CCCCCCCCCCCCCC[N+](C)(C)C`: the Potency result in assay [1] was “inactive and 59.1 µM (active)”; in assay [3] it was 16.8 µM (active) and 52.7 µM (active) and 54.4 µM (active); in assay [4], 18.8 µM (active) and 24.5 µM (active) and 29.8 µM (active); in assay [6], 23.5 µM (active) and 17.2 µM (active) and 26.6 µM (active); in [15] it was 37.6 µM (active) and 24.5 µM (active) and 26.6 µM (active); in assay [10], 47.3 µM (active). Besides, the Potency in assay [11] was 47.3 µM (active) and 29.8 µM (active). Also, the Potency entry in [2] and in assay [17] was “inactive” in each case.

`CC1=Nc2ccccc2C1(C)C`: the Potency entry in [1], in assay [2], in [3], in [4], in assay [5] and in [6] was “inactive” each time. Further, the Potency entry in [7], in [15], in assay [8], in assay [9], in assay [16] and in assay [10] was “inactive” throughout. In addition, the Potency result in assay [11], in assay [12] and in assay [13] was “inactive” in each case.

With `C=CC(=O)OCCOC(=O)C=C`, the results for the Potency in assay [1], in [5] and in [7] were 54.5 µM (active), 61.1 µM (active) and 6.92 µM (active), respectively. In addition, the Potency entry in assay [2], in [3], in assay [6], in assay [9], in [11] and in [13] was “inactive” throughout.

As for `O=c1[nH]c(=O)n([C@H]2C[C@H](O)[C@@H](CO)O2)cc1F`, the Potency entry in [1], in [2], in assay [3], in assay [18], in assay [7] and in assay [14] was “inactive” in each case. Moreover, the Potency result in assay [8], in assay [16], in [12] and in assay [13] was “inactive” each time. In addition, the figures for the Potency in assay [10] and in [11] were 13.3 µM (active) and 11.9 µM (active), respectively.

`CCCCCCCC`: the Potency result in [1], in [2], in assay [3], in [18], in [4] and in [5] was “inactive” throughout. Further, the Potency entry in assay [6], in assay [7], in [14], in [15], in assay [8] and in [16] was “inactive” in each case. The Potency result in [17], in assay [11], in [12] and in assay [13] was “inactive” each time.
